# Data published in PubChem BioAssay (NCI).
# The panel holds about 83,000 compounds, 20% with a hit somewhere; the sample as a whole holds those more often.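 Interpretation: 100, growth as untreated; towards 0, rising growth inhibition; 0, no net growth; 0 to -100, cell death. Compounds scoring below 10 were considered active.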 A number with no mark means an inactive call. Activity calls are given as the source filed them.
# Legend:
# Test in all cases: NCI-60 one-dose screen, 48 h (100 = growth as untreated, 0 = no growth, -100 = all killed)
# Conditions in all cases: 10 µM unless noted
# DU-145 prostate = tested on: DU-145 prostate
# MALME-3M melanoma = tested on: MALME-3M melanoma
# MDA-MB-231 breast = tested on: MDA-MB-231 breast
# RXF 393 renal = tested on: RXF 393 renal
# SF-268 CNS = tested on: SF-268 CNS
# SF-295 CNS = tested on: SF-295 CNS
# SF-539 CNS = tested on: SF-539 CNS
# UACC-257 melanoma = tested on: UACC-257 melanoma
# M14 melanoma = tested on: M14 melanoma
SMILES,growth (DU-145 prostate),growth (MALME-3M melanoma),growth (MDA-MB-231 breast),growth (RXF 393 renal),growth (SF-268 CNS),growth (SF-295 CNS),growth (SF-539 CNS),growth (UACC-257 melanoma),growth (M14 melanoma)
COc1ccc(-c2cnc3c(-c4cccc5ncccc45)cnn3c2)cc1,58.1%,15%,-1.88% (active),26.7%,19%,32.2%,30.8%,51.3%,76.8%
COc1cc(/C=C\c2cc(OC)c(OC)c(OC)c2)cc(N)c1OC,110%,77.9%,88.6%,105%,93.3%,73.7%,84.3%,87.5%,66.1%
CN1CCN(CCNc2nccc(-c3c(-c4cccc(O)c4)nc4sccn34)n2)S1(=O)=O,56.5%,-20% (active),24.3%,39.2%,85.6%,95.9%,79.9%,-10.6% (active),-4.02% (active)
Cn1cc(-c2nc(-c3c[nH]c4c(Cl)nccc34)cs2)c2cc(Br)ccc21,80.3%,118%,96.9%,95.9%,105%,91.4%,82.5%,54.1%,73.5%
C[C@H]1[C@H](C)CC[C@]2(C(=O)Nc3ccc4ncccc4c3)CC[C@]3(C)C(=CC[C@@H]4[C@@]5(C)CCCNC(C)(C)[C@@H]5CC[C@]43C)[C@H]12,-74.1% (active),-78.5% (active),-71.9% (active),-84.8% (active),-40.4% (active),-50.8% (active),-72.9% (active),-86.9% (active),-92% (active)
Cc1nn(-c2ccccc2)c(Cl)c1/C=C/C(=O)c1ccc(F)cc1,104%,93.2%,97.9%,80.8%,96.8%,91.2%,89.9%,88.9%,80.6%
Cc1cccc(C)c1N=c1oc2ccc(Cl)cc2nc1-c1ccccc1O,120%,105%,83.6%,90.9%,92.1%,106%,99.5%,90.8%,80.5%
N#CC1=C(N)Oc2c(cnn2-c2ccc([N+](=O)[O-])cc2[N+](=O)[O-])C1c1ccccc1 (stereo unspecified),114%,99.8%,105%,110%,102%,93.3%,98.2%,94.1%,95.3%
Cc1ccc(C(=O)/C(=C\c2ccc([N+](=O)[O-])cc2)S(=O)Cc2ccc(Cl)cc2)cc1 (stereo unspecified),23.3%,34.1%,23.8%,-69% (active),25.5%,73.2%,53.5%,94.9%,41.4%
